Source: PubChem (National Center for Advancing Translational Sciences (NCATS))
The full list was thinned out, with hits kept by preference.
Pf Dd2 inh: Plasmodium falciparum Dd2 growth inhibition. P. falciparum Dd2 growth, SYBR Green, 72 h. Potency, µM (series often up to 28.9 µM), for inactives: at the highest dose activity, negative = inhibition, usual class: inhibitors. 120,000 tested, 4.3% active. AID 1347417; active = well fitted inhibition curve with a large enough effect;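 also: plate controls were DMSO vehicle for no effect and reference drug for full effect; nearly all actives have a fitted effect of over 65% in size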
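Infected erythrocytes (Dd2, 0.3% parasitemia, 2.5% hematocrit final) are added to compound in RPMI-1640/Albumax II medium, grown 72 h at 37C in low oxygen, then lysed with saponin/Triton-X containing SYBR Green and read by fluorescence.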
Active calls of the source: *; i = inactive; [ ] = remark or other dose. Potency is read from the fitted curve at half-maximal effect.

SMILES	Pf Dd2 inh
COc1ccc(Nc2n[nH]c(C(O)c3cccc(C(F)(F)F)c3)n2)cn1 (stereo not drawn)	1.8%[44.1 µM]
COCCNC(=O)Cc1csc2nc(C)c(-c3cc(C)n(-c4ccccc4F)n3)c(=O)n12	-14.5%
CCOC(=O)c1c(C)[nH]c(C)c1S(=O)(=O)N1CCC(C(=O)N2CCN(c3ccccc3F)CC2)CC1	i
Cc1noc(C2CC3(CCN(C(=O)COc4ccc(F)cc4)CC3)CN2C)n1 (stereo not drawn)	-5.6%
COc1cccc([S+](=O)([O-])N2CCC(C(=O)O)(c3ccccc3)CC2)c1	6.6%
COC(=O)[C@H]1CN(C(=O)c2cccnc2)CCN1C(=O)C1CCCCC1	i
O=C1CC(c2ccccc2)N(Cc2ccncc2)CCCN(C(=O)c2ccc3ccccc3n2)CCN1 (stereo not drawn)	-6.9%
Cc1cc(C)c(CNC(=O)c2nc(-c3ccccc3C)cc3c2ccn3C(C)C)c(=O)[nH]1	-22.4%[44.1 µM]
O=C1COc2ccc(NCc3cccs3)nc2CN1Cc1ccc(F)cc1	-25.8%[44.1 µM]
CC1=C[C@@H](CN(C)CCO)[C@H](C(C)C)C[C@H]1Cc1nnc(-c2ccc(N(C)C)cc2)o1	2.51µM*
COc1ccc(C(CNC(=O)c2oc3ccc(C)cc3c2C)N2CCOCC2)cc1 (stereo not drawn)	-19.4%
CN(C)C(=O)N1CCC(c2nc(C3CCOC3)n[nH]2)CC1 (stereo not drawn)	-3.5%
CC1=C(C(=O)Nc2ccccc2)C(c2ccccc2Cl)n2ncc(C(=O)Nc3cccc(C)c3)c2N1 (stereo not drawn)	3.16µM*
COc1ccc(C2Cn3cnc(C(=O)N4CCC(C(=O)NC(C)c5ccccc5)CC4)c3CO2)cc1 (stereo not drawn)	-17.7%
O=C1NC2(Cc3ccccc31)CN(Cc1ccc(C(F)(F)F)cc1)C2	-1.4%
COc1ccccc1CC(=O)N1CCC2(CC1)NC(=O)N(Cc1ccc(F)cc1)C2=O	-8.6%
Cn1cc(-c2ccccc2)cc1C(=O)N1CCOCC1	-18.8%
CCc1nncn1C1CCN(C(=O)c2nn(C)c3ccccc23)C1 (stereo not drawn)	i
O=C(c1ccc2c(Cl)c3c(nc2c1)CCCC3)N1CCN(c2ccccc2)CC1	-16.4%
Cc1nc(N2CCC(NC(=O)Cc3cccc(F)c3)CC2)cc(C(F)(F)F)n1	-0.6%
COc1ccc(C(=O)N2CCC[C@H]2c2nc(-c3ccccc3)no2)cc1F	11.5%
CC(C)CCNC(=O)c1cnc2n1CCN(Cc1cccs1)CC2	i
CCC(C(=O)Nc1ccc(C(C)=O)cc1)n1cnc2nc3c(cc2c1=O)CCCC3 (stereo not drawn)	10µM*
c1ccc(-c2cc3c(cn2)CN(Cc2c[nH]c4ccccc24)CCN3)cc1	7.94µM*
COc1cc(NC(=O)c2cc3c(s2)-c2ccccc2OC3)cc(OC)c1OC	5.62µM*
SMILES	Pf Dd2 inh
Cc1ccc(CNC(=O)c2cccn2-c2nnc(N3CCCC3)s2)cc1	i
O=C(c1n[nH]c2ccccc12)N1CCC(c2nc(C3CCOCC3)no2)C1 (stereo not drawn)	i
O=C(Cn1ccn2nc(-c3ccc(F)cc3)c(CO)c2c1=O)N1CCC(Cc2ccccc2)CC1	i
O=C(O)CCC(=O)N1CCC2(Cc3ccccc3N(C(=O)c3ccc(Cl)cc3)C2)C1 (stereo not drawn)	i
NCCCC(=O)N1CCC2(CC1)CN(C(=O)Cc1ccc(Cl)cc1)CCO2	8.3%
c1ccc(CN2CCNc3cc(-c4ccncc4)ncc3C2)cc1	-25.5%[44.1 µM]
Cc1ccccc1[C@H]1C[C@@H](O)[C@@H](O)[C@@H]1NS(=O)(=O)c1ccc(C#N)cc1	-13.5%[44.1 µM]
CCn1nccc1C(=O)N1CCCN(C)c2ccccc21	25.5%
O=C(Nc1ccc(Cl)cc1)c1ccc2c(c1)N(Cc1ccccc1)CCS2	4.47µM*
CCn1cc(CN2CCCC23CCN(c2cc(C)nc4ccccc24)CC3)c(C)n1	2µM*
COCCNC(=O)CN1CCCc2nc(C3CC3)ncc2C1=O	18.6%
CCn1c(=O)n(CC)c2cc(N3CCCCC3)c(NC(=O)Nc3ccccc3Cl)cc21	10µM*
O=C1CCN(Cc2cccc(F)c2)CCOCCN1	4.5%
Cc1nn2c(NCCc3ncc[nH]3)cc(-c3ccccc3)nc2c1C	-5.2%
CC(=O)NC1(C)CN(Cc2ccc(-c3cccc(F)c3)s2)C1	-22.3%[44.1 µM]
CCN1CCC(N2CCC3(CC2)CN(c2ccncn2)CC3CO)CC1 (stereo not drawn)	10.9%
COc1ccc([C@H](C)NC(=O)c2c(C)noc2-c2cc(OC)c(OC)c(OC)c2)cc1	-3.3%
COCCN1C(=O)c2ccccc2C(C(=O)NCCC2=CCCCC2)C12CCCC2 (stereo not drawn)	-14.3%
CNc1cc(C)nc(N2C[C@H](NC(=O)C3CCOCC3)[C@@H](C3CC3)C2)n1	-3.6%
Cc1cc(C)c(NC(=O)Cn2cccc2-c2nc(-c3ccccc3)no2)c(C)c1	10.6%
O=C(C1CCCN(c2cnn(Cc3ccccc3)c(=O)c2)C1)N1CCCC1 (stereo not drawn)	i
O=C(C1CCc2nnc(-c3ccc(Cl)cc3Cl)n21)N1CCOCC1 (stereo not drawn)	49.2%
COC1CN(c2ccc(C)cc2)C12CCN(C(=O)c1nccc3ccccc13)CC2 (stereo not drawn)	i
